Measured values reported in ChEMBL document CHEMBL3988442, “University of Dundee, Small-Polar-MMV Screening Library” (2021).
Screen size: about 38,000 compounds; about 1,200 (3.2%) showed an effect of 50% or more. The median lay at about -58%. For the sample, strong results were picked, then their nearest neighbours and some compounds at random.

These compounds were tested on Plasmodium falciparum (assay: Calibr Malaria Delayed Death Assay SOP). Details: concentration 4.99e-06 (unit not given; other assays of the set use mol/L).
Assay type: functional, organism-based
Parameters: scale not given: in the data most compounds retested in dose-response had high values

First: N#Cc1csc(CNCCOc2ccccc2)c1
Second: Cc1nc(C)n(CC2CN(CCCOc3ccccc3)CCO2)n1 (stereo not drawn)
The “Percent Effect” value of the first is lower: -47.61% for the first, -31.23% for the second.

First: CC(C)N1Cc2c(C(=O)N3CCN(C)CC3)nn(C)c2C1
Second: Cc1ccc(C(=O)N2CCC3(CCCC3)CC2)c(=O)[nH]1
The “Percent Effect” value of the first is lower: -111.4% for the first, -40.97% for the second.

First: Cc1ccc(-c2nc(CN3CCCC3Cn3cncn3)co2)cc1 (stereo not drawn)
Second: CC(=O)N(C)c1nc(CN2CCCC2Cn2cncn2)cs1 (stereo not drawn)
The “Percent Effect” value of the first is higher: -9.69% for the first, -120.1% for the second.

Going from `CC1CS(=O)(=O)CCN1Cc1ccccc1N(C)C` (stereo not drawn) to `CN(C)c1ccccc1CN1CCCCC1CNS(C)(=O)=O` (stereo not drawn), the “Percent Effect” value rises from -5.29% to 58.92%.

Compared with `CS(=O)(=O)NCC1CCCCN1Cc1ccccc1C#N` (stereo not drawn), `CS(=O)(=O)NC[C@]12COC[C@H]1CN(C(=O)CC1CCCC1)C2` is lower in “Percent Effect” value: -35.93% for the first, -153.3% for the second.

Going from `c1ccc(CC2(CNCc3ncc[nH]3)CCC2)cc1` to `CCCC1(CNCc2ncc[nH]2)CCC1`, the “Percent Effect” value falls from 42.05% to 24.35%.

Going from `CCC1(CNCc2ncc[nH]2)CCCC1` to `CCN1CCC(CNc2nccc(C)n2)(N(C)C)CC1`, the “Percent Effect” value falls from 66.04% to -52.36%.

Going from `Cl.c1cc(OCc2ccc3c(c2)OCO3)ccc1CNC1CC1` to `CC1CCCN(Cc2ccc(CNC(=O)NCc3ccon3)cc2)C1` (stereo not drawn), the “Percent Effect” value rises from -194.6% to -178.1%.

Compared with `O=C(Nc1cccc(OCC(F)F)n1)c1ccncc1F`, `O=C(O)C(F)(F)F.c1cnc(N2CC[C@@H](OCC3CC3)[C@@H]2Cc2cccnc2)nc1` is higher in “Percent Effect” value: -156.1% for the first, -48.06% for the second.

Compared with `O=C1NC(c2ccccc2)=N[C@@]12CC[C@@H]1CN(Cc3ccncc3)C[C@@H]12`, `O=C1NC(c2ccccc2)=N[C@@]12CC[C@@H]1CN(Cc3ccoc3)C[C@@H]12` is higher in “Percent Effect” value: 12.66% for the first, 57.5% for the second.

Compared with `O=C1NC(c2ccccc2)=N[C@@]12CC[C@@H]1CN(Cc3ccco3)C[C@@H]12`, `Cn1cc(CN2CC[C@@H]3[C@H]2CCC(=O)N3c2ccccc2)cn1.O=C(O)C(F)(F)F` is lower in “Percent Effect” value: 17.95% for the first, -62.18% for the second.

Going from `CN1CCNC(=O)C1CC(=O)NCCc1cnn(-c2ccccc2)c1` (stereo not drawn) to `Cn1cc(C(=O)CC2CCCN2C(=O)c2c[nH]c3ccccc23)cn1` (stereo not drawn), the “Percent Effect” value rises from -54.63% to 4.786%.

Going from `Fc1cccc(CN2CCOC3(COCCN(CC4CC4)C3)C2)c1.O=C(O)C(F)(F)F.O=C(O)C(F)(F)F` (stereo not drawn) to `Fc1cccc(CN2CCOCC3(CCN(C4CCOCC4)C3)C2)c1.O=C(O)C(F)(F)F.O=C(O)C(F)(F)F` (stereo not drawn), the “Percent Effect” value rises from 61.62% to 77.57%.

First: COc1ccc(CN2CCOCC3(CCN(C4CCOCC4)C3)C2)cc1.O=C(O)C(F)(F)F.O=C(O)C(F)(F)F (stereo not drawn)
Second: Cc1cccc(CN2CCOCC3(CCN(C4CCOCC4)C3)C2)c1.O=C(O)C(F)(F)F.O=C(O)C(F)(F)F (stereo not drawn)
The “Percent Effect” value of the first is lower: 59.83% for the first, 78% for the second.

First: Cc1occc1C(=O)N1CCOCC2(CCN(C3CCOCC3)C2)C1.O=C(O)C(F)(F)F (stereo not drawn)
Second: Cc1ccc(C(=O)N2CCOCC3(CCN(C4CCOCC4)C3)C2)o1.O=C(O)C(F)(F)F (stereo not drawn)
The “Percent Effect” value of the first is higher: -32.59% for the first, -106.4% for the second.

Going from `c1cc(CN2CCOCC3(CCN(C4CCOCC4)C3)C2)ccn1` (stereo not drawn) to `O=C(O)C(F)(F)F.O=C(c1ccco1)N1CCOCC2(CCN(C3CCOCC3)C2)C1` (stereo not drawn), the “Percent Effect” value rises from -42.35% to -3.89%.

First: Cc1cccc(CN2CCOCC3(CCN(C4CCOCC4)C3)C2)n1.O=C(O)C(F)(F)F.O=C(O)C(F)(F)F.O=C(O)C(F)(F)F (stereo not drawn)
Second: O=C(O)C(F)(F)F.O=C(O)C(F)(F)F.O=C(O)C(F)(F)F.c1cncc(CN2CCC3(COCCN(C4CCOCC4)C3)C2)c1 (stereo not drawn)
The “Percent Effect” value of the first is higher: 40.9% for the first, -45.9% for the second.

First: O=C(N1CCOCC1)[C@@]12CCO[C@@H]1CCN(Cc1cccc(F)c1)C2.O=C(O)C(F)(F)F
Second: O=C(O)C(F)(F)F.O=C(c1ccoc1)N1CCOC2(COCCN(CC3CC3)C2)C1 (stereo not drawn)
The “Percent Effect” value of the first is lower: -31.47% for the first, -22.12% for the second.

Compared with `O=C(O)C(F)(F)F.O=C([C@@H]1C[C@@H]2CCN(C3CCOCC3)C[C@H]2O1)N1CCOCC1`, `CO[C@@H]1CC[C@H]2[C@H]1OCCN2C(=O)C1CCOCC1` is lower in “Percent Effect” value: -14.29% for the first, -57.64% for the second.

Going from `c1cc(-c2cn[nH]c2)ccc1CN1CCCCC1` to `Fc1ccc(CN2CCCC3(COCCN(Cc4c[nH]nn4)C3)C2)cc1.O=C(O)C(F)(F)F.O=C(O)C(F)(F)F` (stereo not drawn), the “Percent Effect” value rises from -42.56% to 61.69%.

Going from `CCn1ccnc1CNCc1ccc(C)cc1OC(C)(C)C` to `Cc1cccc2nc(CN3CCCC(C)C3)cc(=O)n12` (stereo not drawn), the “Percent Effect” value falls from 21.04% to -16.65%.

First: Cn1cnc2nc3n(c2c1=O)CCC3
Second: COc1ccc2nnc(CCC(=O)Nc3nc4c(s3)CCC4)n2n1
The “Percent Effect” value of the first is lower: -114.6% for the first, -9.679% for the second.

Going from `O=C(O)C(F)(F)F.O=C(O)C(F)(F)F.c1cc(CN2CCCC3(COCCN(Cc4c[nH]nn4)C3)C2)cs1` (stereo not drawn) to `Cn1cc(CN2CCCC3(COCCN(Cc4c[nH]nn4)C3)C2)cn1.O=C(O)C(F)(F)F.O=C(O)C(F)(F)F` (stereo not drawn), the “Percent Effect” value falls from 27.82% to -58.09%.

First: NS(=O)(=O)c1cnn(CCC(=O)N(C2CCCCC2)C2CC2)c1
Second: CCN(C(C)=O)c1nc(CN2CCCCC2Cn2cncn2)cs1 (stereo not drawn)
The “Percent Effect” value of the first is lower: -77.61% for the first, 7.085% for the second.

Going from `CC(C)(C(=O)NCC(=O)N1CCCC1)c1ccccc1F` to `COC(=O)CCC(=O)N1CCC2(CN(Cc3cccc(Cl)c3)C2)C1`, the “Percent Effect” value falls from -11.95% to -43.68%.

Going from `COCCC(=O)N1CCC2(CN(Cc3cccc(Cl)c3)C2)C1` to `CC(=O)N(C)c1nc(CN2CCCCC2Cn2cncn2)cs1` (stereo not drawn), the “Percent Effect” value rises from -141.8% to -131.1%.

First: CC(=O)N(c1ccc(C)cc1)c1nc(CN2CCCC(C)C2)cs1 (stereo not drawn)
Second: CC(=O)N(c1ccc(C)cc1)c1nc(CN2CCCCC2C)cs1 (stereo not drawn)
The “Percent Effect” value of the first is higher: 82.35% for the first, 61.62% for the second.

First: CC(=O)N(C)c1nc(CN2CCCC2c2cnn(C)c2)cs1 (stereo not drawn)
Second: CC(=O)N(c1ccc(F)cc1)c1nc(CN2CCCC2C(C)C)cs1 (stereo not drawn)
The “Percent Effect” value of the first is lower: -87.18% for the first, 89.73% for the second.

Going from `CCC(CO)N(C/C(C)=C/c1ccco1)Cc1ccco1` (stereo not drawn) to `Cc1ccc(C(=O)N2CCO[C@H]3[C@H](OCC4CCOCC4)CC[C@@H]32)o1`, the “Percent Effect” value rises from -44.13% to -19.31%.
